TWEAK-Fn14 inh: blocks TWEAK-Fn14 interaction in a reporter cell assay. TWEAK-stimulated Fn14 reporter cells, luciferase luminescence, 8 h. 2% of 360,000 active. AID 1159606. inhibition, % at 10 µM; in the data active = inhibition above about 50%
HSF-1 act: increases HSF-1 driven luciferase reporter signal. NIH3T3-HGL HSF-1 luciferase reporter, MG132, 8 h; 100% = twice DMSO control signal. activation, % at 9 µM. 1.7% of 300,000 active;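 active = mean replicate activation of at least 50% with a set share of replicates each reaching 50%; inconclusive = only one of those two conditions met; inactive = mean below 50% and too few replicates reaching it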
LGR2 antag: Drosophila LGR2 receptor signaling inhibition; HEK293 LGR2, CRE-luciferase, bursicon-stimulated, 4 h; inhibition, % at 9.99 µM; 0.35% of 380,000 active; AID 720647;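 active = drop in luminescence signal, shown as inhibition above about 50% in the replicate tests, limit read from the data, passing the limit was not always enough; inconclusive = probably only some replicates passing the limit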;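 also: agonist challenge used bursicon conditioned medium at about half maximal strength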
LMP1 NFkB inh: inhibitors of Epstein-Barr LMP1-induced NF-kappaB reporter; LMP1-induced NF-kappaB luciferase reporter cells, luminescence; inhibition, % at 12.5 µM; 0.69% of 350,000 active; in the data active = inhibition above about 41%; inconclusive = no clear call, values can overlap the other calls
HSF1 inhib: HSF1 inhibition. NIH3T3-HGL HSE-luciferase, MG132-induced, luminescence 8 h; stronger effect = lower value. activity change, negative = inhibition, % at 7.5 µM (by protocol). 0.77% of 300,000 active;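 active = more than half of replicate wells show activity change below -50%, luminescence cut by over half; inconclusive = some wells, but at most half, below -50%; inactive = no replicate well below -50%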;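 also: luciferase reports HSF-1 transcriptional activity via heat shock element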
TROY NFkB inh: TROY signaling inhibition; Q293 LMP1-TROYcd NF-kB luciferase reporter, 4 h; inhibition, % at 10 µM; 0.98% of 360,000 active; AID 1347056;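 active = compounds whose plate-normalised and pattern-corrected inhibition of the luciferase reporter signal at the single screening dose is 50% or more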
Numbers stand for hits; 0 = inactive; ? = inconclusive; - = not tested or not shown. Compounds with a hit are over-represented: about 3.6% of the library has one in this group of screens.

SMILES | TWEAK-Fn14 inh | HSF-1 act | LGR2 antag | LMP1 NFkB inh | HSF1 inhib | TROY NFkB inh
NS(=O)(=O)c1ccc(CCNC(=O)c2ccc3c(c2)OCO3)cc1 | 0 | 0 | 0 | 0 | 0 | 0
COc1cc2cc(C(=O)Nc3ccc4c(c3)OCCO4)[nH]c2cc1OC | 93 | 0 | 0 | 45 | -72 | 77
C[C@H]1CCCCO[C@H](CN(C)C(=O)Nc2ccc3c(c2)OCO3)[C@@H](C)CN([C@@H](C)CO)C(=O)c2cc(NC(=O)CCC(F)(F)F)ccc2O1 | - | - | 0 | - | - | -
COc1ccc(Oc2c(C=O)c3ccccc3n2C)cc1 | 0 | 0 | - | 0 | 0 | 0
COc1ccc(Nc2ncnc3c2c(C)c(C)n3CCCN(C)C)cc1 | 59 | 0 | 0 | 0 | -54 | 55
O=C(O)c1cccc(NC(=O)c2ccccc2NC(=O)c2ccccc2F)c1 | 0 | 0 | 0 | 0 | -68 | 0
CC(=O)c1c(C)[nH]c(C(=O)Nc2ccc(C)c(S(=O)(=O)Nc3ccc(C)cc3C)c2)c1C | 0 | 0 | 0 | 0 | 0 | 58
O=C(Cc1ccccn1)N1CC(=O)N2[C@H](C1)[C@@H](c1ccc(C#CC3CC3)cc1)[C@@H]2CO | - | - | 0 | - | - | -
O=C(Nc1cccc([N+](=O)[O-])c1)c1ccc2ccccc2c1O | 53 | 0 | 0 | 0 | 0 | 0
CN(C)C(=O)c1cccc(-c2ccc([C@@H]3[C@@H](CO)N4C(=O)CN(C(=O)Cc5ccccc5)C[C@H]34)cc2)c1 | - | - | 0 | - | - | -
O=C(Nc1ccc2c(c1)OCO2)N[C@H]1C=C[C@H](CC(=O)N2CCN(c3ccccc3)CC2)O[C@@H]1CO | - | - | 0 | - | - | -
Cc1cc(S(=O)(=O)Nc2ccc(C(=O)NCCCN3CCOCC3)cc2)ccc1F | 0 | 0 | 0 | 0 | 0 | 0
COc1ccc(-c2cc(CCCC(=O)NCCc3ccccc3)no2)cc1 | 0 | 0 | 0 | 0 | 0 | 0
c1ccc(SCc2cc(-c3ccccc3)no2)cc1 | 0 | 67 | 0 | 0 | 0 | 0
CCNC(=O)[C@@H]1[C@@H](CO)[C@@H]2Cn3c(ccc(-c4ccc(F)cc4)c3=O)[C@H]1N2C(C)=O | - | - | 0 | - | - | -
CCOC(=O)c1c2c(n(C)c1C)C(=O)C(=O)c1ccc(Br)cc1-2 | 87 | 0 | - | 77 | 0 | 0
O=c1c2ccccc2nc(/C=C/c2ccc(O)cc2)n1CCc1ccccc1 | 66 | 0 | 0 | 0 | 0 | 0
CC=Cc1ccc2n(c1=O)C[C@@H]1[C@@H](CO)[C@H](C(=O)Nc3ccccc3)N(CC)[C@H]21 (mixture of isomers) | - | - | 0 | - | - | -
CCOC(=O)Nc1ccc(C(=O)Oc2ccccc2)c(O)c1 | 0 | 68 | 0 | 0 | 0 | 0
COc1ccc(NC(=O)Nc2ccc3c(c2)CC(=O)N([C@@H](C)CO)C[C@H](C)[C@H](CN(C)Cc2ccc(Cl)c(Cl)c2)O3)cc1 | - | - | 0 | - | - | -
Cc1cccc(C)c1N=C1NN=C(c2ccccc2F)CS1 | 0 | 0 | 0 | 0 | 0 | 0
CNC[C@@H]1Oc2cc(C#CC3CCCC3)ccc2S(=O)(=O)N([C@H](C)CO)C[C@H]1C | - | - | 0 | - | - | -
CCOC(=O)c1c(-c2ccccc2)nnn1-c1nc(OCC)nc(N2CCCCC2)n1 | 52.5 | 0 | - | 0 | 0 | 0
O=C(N[C@@H]1CC[C@H](CCNS(=O)(=O)c2ccc(F)cc2)O[C@@H]1CO)C1CC1 | - | - | 0 | - | - | -
CCC(NC(=S)NC1CCCCC1)c1ccccc1 (configuration not stated) | 0 | 0 | 0 | 0 | -86.8 | 0
SMILES | TWEAK-Fn14 inh | HSF-1 act | LGR2 antag | LMP1 NFkB inh | HSF1 inhib | TROY NFkB inh
CCC(Oc1ccccc1OC)C(=O)Nc1ccc2c(c1)OCCO2 (configuration not stated) | 59 | 0 | 0 | 0 | 0 | 0
CNS(=O)(=O)c1cccc(C(=O)OCC(=O)c2cc(C)n(CC3CCCO3)c2C)c1 (configuration not stated) | 0 | - | 0 | 0 | - | 0
COc1cc(/C=C(/C(=O)c2cccs2)c2nc3ccccc3[nH]2)cc(OC)c1O | 0 | 351 | 0 | 0 | 0 | 0
CN(C)c1ccc(/C=C/c2ccc3ccccc3[n+]2C)cc1 | 64 | 0 | 0 | 0 | 0 | 63
O=C(Nc1cc(-c2nc3ncccc3o2)ccc1Cl)c1ccc([N+](=O)[O-])o1 | 0 | 110 | 0 | 0 | 0 | 0
COc1ccc(-c2cn(CC[C@@H]3CC[C@H](NC(=O)Cc4ccccn4)[C@H](CO)O3)nn2)cc1 | - | - | 0 | - | - | -
O=C(/C=C/c1ccco1)Oc1cc(Br)cc(/C=N/NC(=O)c2ccccc2O)c1 | 0 | 0 | 0 | 61 | 0 | 0
